In ChEMBL document CHEMBL4296183, “CO-ADD screening of NIH NCI Natural Product Set III” (2020):
For some assays here: Potency and affinity values are given separately.

Columns and labels:
[1] = test system: Staphylococcus aureus; assay: Antibacterial activity against Staphylococcus aureus MRSA ATCC 43300 (CO-ADD:GP_020); MIC in CAMBH media using NBS plates, by Resazurin F(560/590); type: functional; conditions: Concentration 20 uM, ASSAY_TEST Inhibition of Bacterial Growth, detection method Resazurin, Fluorescence (ex560/em590), MEDIA CAMHB, plate type 384well, CORNING #3640, time 18 hr
[2] = test system: Acinetobacter baumannii; assay: Antibacterial activity against Acinetobacter baumannii ATCC 19606 (CO-ADD:GN_034); MIC in CAMBH media using NBS plates, by Resazurin F(560/590); type: functional; conditions: Concentration 20 uM, ASSAY_TEST Inhibition of Bacterial Growth, detection method Resazurin, Fluorescence (ex560/em590), MEDIA CAMHB, plate type 384well, CORNING #3640, time 18 hr
[3] = test system: Escherichia coli; assay: Antibacterial activity against Escherichia coli ATCC 25922 (CO-ADD:GN_001); MIC in CAMBH media using NBS plates, by Resazurin F(560/590); type: functional; conditions: Concentration 20 uM, ASSAY_TEST Inhibition of Bacterial Growth, detection method Resazurin, Fluorescence (ex560/em590), MEDIA CAMHB, plate type 384well, CORNING #3640, time 18 hr
[4] = test system: Klebsiella pneumoniae; conditions: Concentration 20 uM; ASSAY_TEST Inhibition of Bacterial Growth; detection method Absorption (OD600); MEDIA CAMHB; plate type 384well; NBS; CORNING #3640; time 18 hr
[5] = test system: Candida albicans; conditions: 20 µM
[6] = test system: Cryptococcus neoformans; conditions: Concentration 20 uM; ASSAY_TEST Inhibition of Fungal Growth; detection method Resazurin; Absorption (OD600-OD570); plate type 384well; NBS; CORNING #3640

SMILES | Inhibition [1] [%] | Inhibition [2] [%] | Inhibition [3] [%] | Inhibition [4] [%] | Inhibition [5] [%] | Inhibition [6] [%]
C[C@@H]1C(=O)C[C@H]2C(C)(C)CCC[C@]2(C)[C@@]1(O)CCc1ccoc1 | -11.22 | -8.38 | 1.88 | -12.83 | 5.12 | -4.02
C=C1C(=O)OC2CC3(C)CCCC(C)C3=CC12 (centres undefined) | 9.16 | -5.59 | -1.07 | 10.15 | 0.7 | -3.97
CC(C)c1ccc2c(c1)CC[C@H]1[C@](C)(C(=O)O)CCC[C@]21C [DEHYDROABIETIC ACID] | 11.51 | -10.79 | 7.61 | -3.77 | 14 | -14.06
Cc1cc2nc3[nH]c(=O)[nH]c(=O)c3nc2cc1C [LUMICHROME] | 0.69 | -0.84 | 3.58 | 12.48 | 0.84 | -5.45
COC(=O)C1C2CC3c4[nH]c5cc(OC)ccc5c4CCN3CC2CC(OC(=O)CCc2cc(OC)c(OC)c(OC)c2)C1OC (centres undefined) | 8.41 | -10.91 | 1.29 | -7.51 | -0.42 | -8.83
CC1(C)C(=O)N2c3ccccc3C3(CC(N4C(=O)c5ccccc5C4=O)C(=O)O3)C2N1C(=O)OCc1ccccc1 (centres undefined) | -7.98 | -16.59 | 1.59 | -2.04 | 1.22 | -12.3
CCC1OC(=O)C(C)C(OC2CC(C)(O)C(O)C(C)O2)C(C)C(O)C(C)(O)CC(C)C(=O)C(C)C(O)C1C (centres undefined) | -9.59 | -2.14 | 7.74 | 3.36 | 1.65 | -12.63
CC(C)=CC(=O)OC1C2C(C)C(=O)OC2C(O)C(C)C2C=CC(=O)C21C (centres undefined) | 8.65 | -2.16 | -1.23 | 13.7 | 0.18 | -5.72
CC(C)CC1NC(=O)C(C(C)C)NC(=O)CC(C)COC(=O)C(CC(C)C)N(C)C(=O)C(C(C)C)NC(=O)C(C(C)C)OC1=O (centres undefined) | -2.11 | 3.02 | 6.85 | 6.52 | -1.26 | -9.65
CC1(C)CCCC2(C)C3=C(CCC12)C(=O)OC3 (centres undefined) | 10.53 | -0.35 | 1.76 | 7.04 | 0.95 | -15.17
CC1CC(O)C2C3(C)CCCC2(COC3=O)C12CCC1(CCOC1=O)O2 (centres undefined) | 0.12 | -5.16 | 2.41 | 8.95 | -0.89 | -8.53
C/C=C/c1cc2c(c(=O)o1)C(=O)[C@@H](O)[C@H](C)O2 | -0.66 | -9.6 | 14.21 | -6.98 | 1.1 | -12.06
COc1cc2c3c(c4ccc(OC)c(OC)c4c2cc1OC)CN1CCC[C@@H]1C3 [TYLOCREBRINE] | 23.41 | -4.59 | 1.54 | 13.12 | -1.43 | -6.05
C=C1C(=O)OC2CC1C(O)C/C(C)=C/CC/C(C)=C/C(O)CC2C (centres undefined) | 8.79 | -8.51 | 8 | 4.77 | 2.83 | -14.61
C=C1C(=O)OC2CC(C)C3(O)CCC(=O)C3(C)CC12 (centres undefined) | 18.37 | -10.29 | 9.08 | 2.56 | 2.8 | -16.95
COc1cc(C)c2c(c1C=O)Oc1c(c(C)c(O)c3c1C(O)OC3=O)OC2=O (centres undefined) [STICTIC ACID] | 1.81 | -4.46 | 10.36 | -0.81 | -4.28 | -12.08
CCC1NC(=O)C(NC(=O)c2ncccc2O)C(C)OC(=O)C(c2ccccc2)NC(=O)C2CC(=O)CCN2C(=O)C(Cc2ccccc2)N(C)C(=O)C2CCCN2C1=O (centres undefined) | 3.19 | -3.49 | 1.18 | 4.35 | -3.25 | -7.49
COc1cc([C@@H]2c3cc4c(cc3[C@@H](OC3OC5CO[C@@H](c6cccs6)OC5C(O)C3O)[C@H]3COC(=O)[C@H]23)OCO4)cc(OC)c1O (some centres undefined) | 7.05 | -1.54 | 1.68 | -0.01 | 0.54 | -9.1
COc1ccc2c(c1OC)C(=O)O[C@@H]2[C@H]1c2c(cc3c(c2OC)OCO3)CCN1C [NOSCAPINE] | 1.91 | -5.12 | 1.19 | -0.26 | -0.41 | -6.69
COC1/C=C\C=C(/C)C(=O)NC2=CC(=O)C(N)=C(CC(C)CC(OC)C(O)C(C)/C=C(\C)C1OC(N)=O)C2=O (centres undefined) | 2.59 | -32.33 | -4.57 | 4.53 | -0.48 | -11.91
COc1ccc2c(c1)O[C@H]1c3ccc(O)cc3OC[C@@H]21 | 7.33 | -10.59 | 8.35 | -2.42 | 12.9 | -18.12
CC(=O)C1CCCC(=O)/C=C/C(=O)O1 (centres undefined) | -2.82 | -9.57 | -0.06 | -0.08 | 6.81 | -5.33
CC(=O)O.COc1ccc2c(=O)oc3c(OC)cc(CCN(C)C)c4c(=O)oc1c2c34 | 18.21 | -7.25 | 6.5 | 15.37 | -2.47 | -6.47
CC1=C2[C@H]3OC(=O)[C@@H](C)[C@@H]3CC[C@@]2(C)C=C/C1=N\O | 19.54 | -5.16 | 3.05 | 6.63 | -0.24 | -9.56
CC[C@]1(O)C[C@H]2CN(CCc3c([nH]c4ccccc34)[C@@](C(=O)OC)(c3cc4c(cc3OC)N(C=O)[C@H]3[C@@](O)(C(=O)OC)[C@H](OC(C)=O)[C@]5(CC)C=CCN6CC[C@]43[C@@H]65)C2)C1.O=S(=O)(O)O [VINCRISTINE SULFATE] | -14.43 | -6.71 | 2.79 | 1.69 | -0.39 | -1.83

SMILES | Inhibition [1] [%] | Inhibition [2] [%] | Inhibition [3] [%] | Inhibition [4] [%] | Inhibition [5] [%] | Inhibition [6] [%]
COC(=O)NC1C(C)OC(OC2C/C=C(/C)C3C=CC4C(OC5CC(OC6CCC(OC7CC(O)C(OC8CCC(O)C(C)O8)C(C)O7)C(C)O6)C(OC(C)=O)C(C)O5)C(C)CC(C)C4C3(C)/C(O)=C3/C(=O)OC4(CC(C=O)=CC(O)C4/C=C\2C)C3=O)CC1(C)[N+](=O)[O-] (centres undefined) | -21.61 | -13.61 | 6.38 | 4.04 | 4.81 | -14.96
COc1cc2c(c(OC)c1OC)-c1ccc(OC)c(=O)cc1[C@@H](NC(C)=O)CC2 [COLCHICINE] | -2.4 | -6.56 | 3.55 | 3.13 | -0.28 | -9.86
COC(=O)[C@@H]1[C@H]2C[C@@H]3c4[nH]c5ccccc5c4CCN3C[C@@H]2CC[C@@H]1O | 20.93 | -4.53 | 11.73 | -5.72 | -3.73 | -8.25
COc1cc(/C=C/C(=O)CC(=O)/C=C/c2ccc(O)c(OC)c2)ccc1O [CURCUMIN] | 13.57 | -16.03 | 0.88 | 14.8 | -4.9 | -10.45
CCCCCCCCCCCCCCCC(=O)O[C@@H]1[C@@H](C)[C@@]2(O)[C@@H](C=C(CO)C[C@]3(O)C(=O)C(C)=C[C@@H]23)[C@H]2[C@]1(OC(C)=O)[C@]2(C)CO | 18.67 | -9.19 | 2.92 | 11.05 | -4.72 | -11.83
CCCCCC[C@H]([C@H](C)O)n1cnc2c(N)ncnc21.Cl | 18.32 | -17.98 | 7.31 | -3.55 | -0.37 | -9.44
O=C1c2cc(O)c(O)cc2O[C@H](c2ccc(O)c(O)c2)[C@H]1O | 16.46 | -11.64 | 7.15 | 6.5 | -0.56 | -13.12
COc1c2occc2cc2ccc(=O)oc12 [METHOXSALEN] | 3.08 | -6.09 | 2.12 | 4.76 | -3.39 | -9.6
CCCCCCCCCCCCCCCCCCOCC(O)CO (centres undefined) [BATILOL] | 16.14 | -8.86 | 0.06 | 2.79 | -1.81 | 0.87
C=C1C(=O)O[C@@H]2[C@H]3O[C@]3(C)CC/C=C(\C)CC[C@@H]12 | -12.66 | 3.45 | 5.09 | 3.51 |  | -8.82
COc1c2occc2c(OC)c2c(=O)cc(C)oc12 [KHELLIN] | 20.27 | -0.82 | 5.11 | 15.74 | -0.57 | -6.58
CCCCCc1cc(O)cc2c1Oc1cc(O)cc(C(=O)CCCC)c1C(=O)O2 | 23.6 | -18.85 | 9.72 | -6.31 | 2.52 | -14.32
CN1CCc2cc3c(cc2C(=O)Cc2ccc4c(c2C1)OCO4)OCO3.Cl [PROTOPINE HYDROCHLORIDE] | 14.82 | -4.7 | 3 | 4.34 | -1.7 | -6.39
COc1ccc(C2CC(=O)c3c(O)cc(OC4OC(CO)C(O)C(O)C4OC4OC(C)C(O)C(O)C4O)cc3O2)cc1O (centres undefined) | 15.96 | -4.03 | 5.81 | 1.79 | -1.53 | -13
O=C(O)CCCCCCC[C@@H](O)[C@@H](O)CCCCCCO | 20.06 | -9.87 | 9.65 | 0.28 | 1.24 | -6.7
COc1c2c(cc3c1[C@@H]1Oc4c(ccc(O)c4CC=C(C)C)[C@@H]1CO3)OC(C)(C)C=C2 | -1.33 | -12.04 | 1.21 | -0.46 | 5.57 | -11.6
COC(=O)[C@]1(C)CCC[C@]2(C)C3=CC(=O)[C@@]4(C(C)C)O[C@H]4[C@]3(O)CC[C@@H]12 | 16.23 | -9.2 | 10.18 | -2.04 | 3.2 | -11.73
O=c1oc2cc(O)ccc2c2oc3cc(O)ccc3c12 [COUMESTROL] | 0.36 | -8.94 | 2.17 | -3.39 | 2.68 | 17.46
CC(=O)Oc1ccc2ccc(=O)oc2c1OC(C)=O | 18.68 | -10.5 | 2.34 | 9 | -1.13 | -4.56
COC(=O)C1C(O)CCC2CN3CCc4c([nH]c5ccccc45)C3CC21 (centres undefined) | 7.76 | -5.08 | 5.27 | 13.74 | 1.54 | -9.85
CC1(C)CC23C4COC(=O)C2CCC1C3CC4=O (centres undefined) | 5.56 | -5.6 | -0.76 | -5.19 | 0.59 | -8.62
O=c1oc2c(O)c(O)cc3c(=O)oc4c(O)c(O)cc1c4c23 [ELLAGIC ACID] | -17.94 | -6.11 | 7.74 | 25.12 | 8.04 | -7.36
COc1c(O)cc2oc3cc(O)c(CC=C(C)C)c(O)c3c(=O)c2c1CC=C(C)C [MANGOSTIN] | -10.76 | -19.44 | -3.06 | -4.57 | -6.96 | -8.44
CC(C)=CCc1c2c(c3occ(-c4ccc(O)c(O)c4)c(=O)c3c1O)C=CC(C)(C)O2 [POMIFERIN] | 6.8 | 23.27 | 0.91 | 26.31 | -6.81 | -8.85
CC(=O)CCCCn1c(=O)c2c(ncn2C)n(C)c1=O [PENTOXIFYLLINE] | 0.21 | 0.79 | 9.18 | -2.03 | 4.24 | -13.02
